Assay results published in the supplement of paper PMC13380429.
A number with no mark means an inactive call.

System: Vero E6 infected with SARS-CoV-2
Assay: inhibition of SARS-CoV-2 cytopathic effect; higher = more antiviral protection, active = above 15
Details: 48 h

| SMILES | inhibition of SARS-CoV-2 cytopathic effect (1 nM) [%] | inhibition of SARS-CoV-2 cytopathic effect (8.33 nM) [%] | inhibition of SARS-CoV-2 cytopathic effect (100 nM) [%] | inhibition of SARS-CoV-2 cytopathic effect (833.33 nM) [%] | inhibition of SARS-CoV-2 cytopathic effect (10000 nM) |
| --- | --- | --- | --- | --- | --- |
| CCC(=O)O[C@@H]1CC(=O)O[C@H](C)C/C=C/C=C/[C@H](O)[C@H](C)C[C@H](CC=O)[C@H](O[C@@H]2O[C@H](C)[C@@H](O[C@H]3C[C@@](C)(O)[C@@H](OC(=O)CC)[C@H](C)O3)[C@H](N(C)C)[C@H]2O)[C@H]1OC [midecamycin] | -1.27 | -3.06 | -2.36 | -0.5 | -0.33% |
| c1cncc(CN2CCC(n3ncc4c(N5CCOCC5)nc(-c5ccc6[nH]ccc6c5)nc43)CC2)c1 | 1.62 | 0.29 | 2.14 | 12.2 | 17.7% (active) |
| COC(=O)C1=C(C)N(C)C(C)=C(C(=O)OC)C1c1ccc(C(F)(F)F)cc1 | 1.98 | -2.17 | 0.85 | 2.1 | 8.02% |
| O=C(O)c1cc(N2N=C(C(F)(F)F)/C(=C/c3ccc(-c4ccccc4)o3)C2=O)ccc1Cl | 0.12 | 1.11 | 0.66 | 0.57 | 3.69% |
| Oc1cccc(O)c1 [resorcinol] | -6.66 | -5.24 | -4.73 | -2.6 | -2.66% |
| CCCCCCCCCCCCCCCCCCN(CCCCCCCCCCCCCCCCCC)CCCN(CCO)CCO [avridine] | -9.9 | -6.98 | -5.76 | -5.17 | -10.1% |
| O=C(NC(=O)c1c(F)cccc1Cl)NC1c2ccccc2-c2ccccc21 | -0.23 | -0.67 | 1.6 | 2.13 | 0.4% |
| COc1ccc2nc3[nH]nc(C)c3c(NCCOCCO)c2c1 | -3.38 | -2.01 | -3.28 | -0.23 | -2.9% |
| CCCCOc1nc(N)c2c(n1)N(Cc1cccc(CN3CCCC3)c1)CC(=O)N2 | 0.32 | 2.16 | 0.03 | 2.02 | 1.92% |
| N=C(N)N [guanidine] | -0.16 | 0.17 | -2.15 | -3.58 | -6.14% |
| O=C(O)c1ccccc1S [o-mercapto-benzoic-acid] | -1.65 | -0.03 | 0.12 | -2.81 | -0.55% |
| O=C(NCCO)c1cccc(-c2cc(Nc3ccc(OC(F)(F)F)cc3)ncn2)c1 | 0.82 | 1.06 | 2.91 | 3.22 | 0.55% |
| O=C(Nc1ccc(Cl)cc1)Nc1cccc(-c2cccc(N3CCCC3)n2)c1 | 1 | 1.53 | -2.03 | -4.04 | -6.24% |
| O=C(OCCO)c1ccccc1O [2-hydroxyethyl-salicylate] | 0.19 | 1.56 | -0.09 | 0.15 | -2.92% |
| NC(=O)c1ccc([N+](=O)[O-])cc1Cl [aklomide] | -0.14 | 0.27 | 2 | 1.45 | 0.79% |
| FC(F)c1nc2ccccc2n1-c1nc(N2CCOCC2)nc(N2CCOCC2)n1 | -2.17 | -0.7 | 0.03 | -2.96 | -6.67% |
| O=C(O)COc1cccc(-c2ocnc2-c2nc(-c3ccccc3)c(-c3ccccc3)o2)c1 | -0.58 | 0.52 | 0.7 | 0 | 3.01% |
| Cc1cc(Nc2nc(N[C@@H](C)c3ccc(F)cc3)c(C#N)cc2F)n[nH]1 | 0.59 | 0.82 | -1.14 | -3.33 | -13% |
| Cc1ccc(NC(=O)C(C)C)cc1C1CCN(Cc2ccc(Oc3ccc(F)c(F)c3)cc2)CC1 | -0.1 | -1.41 | -2.07 | -4.89 | -10.5% |
| Cc1cc(NC(=O)Nc2ccc(N(C)C)cc2)c2cc(F)cc(F)c2n1 | -0.11 | 0.56 | 1.66 | 3.02 | 4.9% |
| COc1cc2ncnc(Oc3cccc(NC(=O)Nc4cc(C(C)(C)C(F)(F)F)on4)c3)c2cc1OC | -0.44 | 0.69 | 2.72 | -0.98 | -6.45% |

| SMILES | inhibition of SARS-CoV-2 cytopathic effect (1 nM) [%] | inhibition of SARS-CoV-2 cytopathic effect (8.33 nM) [%] | inhibition of SARS-CoV-2 cytopathic effect (100 nM) [%] | inhibition of SARS-CoV-2 cytopathic effect (833.33 nM) [%] | inhibition of SARS-CoV-2 cytopathic effect (10000 nM) |
| --- | --- | --- | --- | --- | --- |
| COc1ccc(N(C(=O)Oc2c(C)cccc2C)c2ccnc(Nc3ccc(N4CCN(C)CC4)cc3)n2)c(OC)c1 | 0.25 | 1.54 | 0.43 | 0.02 | -1.27% |
| C=C1C[C@@]2(O)O[C@@]3(C[C@H]2C(C)C)[C@@H](C)CC[C@@H]13 [curcumol] | -2.21 | -1.48 | 1.91 | 0.52 | -2.49% |
| CCN(CCCc1ccccc1)CCCc1ccccc1 [alverine] | -0.33 | 1.03 | -0.23 | -0.58 | -0.57% |
| CNC(=O)c1ccccc1Nc1nc(Nc2ccc(N3CCOCC3)cc2OC)ncc1Cl | -0.14 | -2.52 | -2.14 | -3.76 | -10.9% |
| CNC(=O)c1cnn(-c2nc(N)c3ncn([C@@H]4O[C@H](CO)[C@@H](O)[C@H]4O)c3n2)c1 [regadenoson] | 1.53 | 0.87 | 3.4 | -1.38 | -0.12% |
| Cc1cccn2c(=O)c(-c3nnn[nH]3)cnc12 [pemirolast] | -0.01 | 0.57 | 0.12 | 3.15 | -1.12% |
| NC(=O)C[S+]([O-])C(c1ccccc1)c1ccccc1 (stereo not given) | -2.5 | -3.65 | -0.185 | -1.01 | -3.77% |
| CC(C)(C)c1cc(C(=O)/C(C#N)=N/Nc2cccc(Cl)c2)no1 | 1.62 | -1.2 | -0.43 | 2.18 | 11.6% |
| CN1CCN(c2ccc(C(=O)Nc3n[nH]c4ccc(Cc5cc(F)cc(F)c5)cc34)c(NC3CCOCC3)c2)CC1 [entrectinib] | 4 | 2.95 | -2.01 | -2.36 | -12.4% |
| Oc1nc(O)c2nc(O)[nH]c2n1 [uric-acid] | -0.34 | 0.2 | -1.96 | -1.44 | -0.42% |
| Cc1c(Cc2ccc3ccccc3n2)c2cc(F)ccc2n1CC(=O)O | 1.64 | -0.1 | 0.44 | -1.23 | -2.21% |
| CC(C)[C@@H]1C(=O)N(S(C)(=O)=O)[C@@H]2CCN(C(=O)/C=C/CN3CCCCC3)[C@H]21 | -0.03 | -1.45 | 1.05 | -0.28 | 0.66% |
| Cc1cccc(C(C)c2c[nH]cn2)c1C (stereo not given) [medetomidine] | 0.12 | -1.31 | -1.87 | -1.95 | -1.68% |
| c1cnc(SCc2cccnc2)nc1 [tasuldine] | 1.94 | 1.66 | 0.38 | 0.69 | 1.89% |
| NC[C@H]1O[C@H](O[C@H]2[C@H](O)[C@@H](O[C@H]3O[C@H](CO)[C@@H](O)[C@H](N)[C@H]3O)[C@H](N)C[C@@H]2N)[C@H](N)C[C@@H]1O [tobramycin] | -1.08 | 1.78 | -0.88 | 0.11 | 0.19% |
| Oc1c(Cl)cc(Cl)c2cccnc12 [chloroxine] | 2.69 | 2.44 | 1.43 | -0.59 | -0.15% |
| CCCn1cnc2c1c(=O)n(CCCCC(C)=O)c(=O)n2C [propentofylline] | 0.84 | 2.46 | 1.32 | 2.05 | 0.29% |
| Cc1cnc(C(=O)O)c[n+]1[O-] [acipimox] | -1.88 | -0.46 | -1.4 | -2.17 | -1.06% |
| c1ccc(C2CN3CCSC3=N2)cc1 (stereo not given) [tetramisole] | 0.71 | 1.55 | 0.335 | 6.51 | 2.84% |
| COc1ccc(Oc2c(Cl)cnn(C3c4ccccc4-c4ccccc43)c2=O)cc1 | -3.45 | -3.66 | 0.55 | -0.63 | -0.88% |
